In all, about 5,500 compounds went through this assay and about 2,000 (36%) were called active. About 18% were inconclusive and are not listed. No stated cut-off is given here; in the data, active means normalized growth mostly below about 0.91 (no sharp cut-off); inconclusive means no clear call, values can overlap the other calls; inactive means mostly above about 0.92. This is one part of the list.
Test: chemical genetic growth profiling, strain panel (AID 1159580);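 further: tested at 20 µM; growth read once vehicle control cultures reached saturation at 30 °C; 1 = growth at the plate median or of vehicle wells; lower values mean less growth of the strain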
Conditions: S. cerevisiae deletion strains, growth OD
[1] = locus YHR030C, strain SLT2, hits give low values
[2] = locus YHR079C, strain IRE1, hits give low values
[3] = locus YJL095W, strain BCK1, hits give low values
[4] = locus YJR066W, strain TOR1, hits give low values
[5] = locus YLR113W, strain HOG1, hits give low values
[6] = locus YNL183C, strain NPR1, hits give low values
[7] = locus YOR231W, strain MKK1, hits give low values
[8] = locus YPL256C, strain CLN2, hits give low values

Measured: normalized growth

O=C(/C=C/Sc1nc2ccccc2s1)c1ccc(Cl)cc1
inactive: locus YAR019C, strain CDC15, hits give low values 0.977 | locus YBL105C, strain PKC1, hits give low values 0.972 | locus YBR135W, strain CKS1, hits give low values 0.983 | locus YBR136W, strain MEC1, hits give low values 0.986 | locus YBR160W, strain CDC28, hits give low values 0.983 | locus YDL017W, strain CDC7, hits give low values 0.983 | locus YDL028C, strain MPS1, hits give low values 0.987 | locus YDL101C, strain DUN1, hits give low values 0.975 | locus YDL108W, strain KIN28, hits give low values 0.985 | locus YDL132W, strain cdc53, hits give low values 0.983 | locus YDL214C, strain PRR2, hits give low values 0.894 | locus YDR052C, strain DBF4, hits give low values 0.99 | locus YDR054C, strain cdc34, hits give low values 0.969 | locus YDR226W, strain ADK1, hits give low values 0.981 | locus YDR477W, strain SNF1, hits give low values 0.926 | locus YER123W, strain YCK3, hits give low values 0.872 | locus YER133W, strain GLC7, hits give low values 0.911 | locus YFL009W, strain cdc4, hits give low values 0.98 | locus YFL029C, strain CAK1, hits give low values 0.977 | locus YFR003C, strain YPI1, hits give low values 0.981 | locus YFR019W, strain FAB1, hits give low values 0.932 | locus YFR028C, strain CDC14, hits give low values 0.986 | locus YGR040W, strain KSS1, hits give low values 0.941 | locus YGR052W, strain FMP48, hits give low values 0.92 | locus YGR092W, strain DBF2, hits give low values 0.925 | [2] 0.78 | locus YHR082C, strain KSP1, hits give low values 0.932 | locus YHR205W, strain SCH9, hits give low values 0.743 | locus YIL147C, strain SLN1, hits give low values 0.99 | [3] 0.854 | locus YJL128C, strain PBS2, hits give low values 0.954 | locus YJL157C, strain FAR1, hits give low values 0.896 | locus YJR016C, strain ILV3, hits give low values 0.985 | locus YJR066W, strain TOR1 (second series), hits give low values 0.808 | [4] 0.893 | locus YKL048C, strain ELM1, hits give low values 0.958 | locus YKL067W, strain YNK1, hits give low values 0.909 | locus YKL101W, strain HSL1, hits give low values 0.927 | locus YKL193C, strain SDS22, hits give low values 0.986 | locus YKL203C, strain TOR2, hits give low values 0.975 | locus YLR133W, strain CKI1, hits give low values 0.905 | locus YLR403W, strain SFP1, hits give low values 0.901 | locus YML070W, strain DAK1, hits give low values 0.877 | locus YMR001C, strain CDC5, hits give low values 0.978 | locus YMR205C, strain PFK2 (second series), hits give low values 0.936 | locus YMR277W, strain FCP1, hits give low values 0.988 | locus YNL006W, strain LST8, hits give low values 0.979 | locus YNL020C, strain ARK1, hits give low values 0.911 | locus YNL161W, strain CBK1, hits give low values 0.962 | [6] 0.923 | locus YNL207W, strain RIO2, hits give low values 0.988 | locus YNL222W, strain SSU72, hits give low values 0.981 | locus YNL307C, strain MCK1 (second series), hits give low values 0.92 | locus YOL078W, strain AVO1, hits give low values 0.981 | locus YOL136C, strain PFK27, hits give low values 0.83 | locus YOR061W, strain CKA2, hits give low values 0.953 | locus YOR119C, strain RIO1, hits give low values 0.996 | [7] 0.811 | locus YOR329C, strain SCD5, hits give low values 0.972 | locus YPL031C, strain PHO85, hits give low values 0.912 | locus YPL153C, strain RAD53, hits give low values 0.942 | locus YPL204W, strain HRR25, hits give low values 0.882 | locus YPL209C, strain IPL1, hits give low values 0.979 | locus YPR025C, strain CCL1, hits give low values 0.972 | locus YPR106W, strain ISR1, hits give low values 0.985 | locus YPR111W, strain DBF20, hits give low values 0.979 | strain NNK1, hits give low values 0.981 | strain TSCII, hits give low values 0.983
active: [1] 0.697 | [5] 0.593 | [8] 0.72

CCOC(=O)Nc1nc2ccccc2[nH]1
inactive: locus YAL021C, strain ccr4, hits give low values 0.936 | locus YAL026C, strain drs2, hits give low values 0.977 | locus YAL030W, strain snc1, hits give low values 0.96 | locus YBL061C, strain skt5, hits give low values 0.982 | locus YBR009C, strain hhf1, hits give low values 0.967 | locus YBR023C, strain chs3, hits give low values 0.995 | locus YBR171W, strain sec66, hits give low values 0.965 | locus YBR231C, strain swc5, hits give low values 0.988 | locus YBR279W, strain paf1, hits give low values 0.991 | locus YCL011C, strain gbp2, hits give low values 0.979 | locus YCL016C, strain dcc1, hits give low values 0.995 | locus YCL061C, strain MRC1, hits give low values 0.992 | locus YCL069W, strain vba3, hits give low values 0.992 | locus YCR088W, strain abp1, hits give low values 0.99 | locus YDL005C, strain med2, hits give low values 0.994 | locus YDL040C, strain nat1, hits give low values 0.994 | locus YDR001C, strain nth1, hits give low values 0.97 | locus YDR069C, strain doa4, hits give low values 0.902 | locus YDR137W, strain rgp1, hits give low values 0.865 | locus YDR159W, strain sac3, hits give low values 0.979 | locus YDR195W, strain ref2 1.13 | locus YDR297W, strain sur2, hits give low values 0.964 | locus YDR334W, strain swr1, hits give low values 0.947 | locus YDR335W, strain msn5, hits give low values 0.989 | locus YDR392W, strain spt3, hits give low values 0.972 | locus YEL003W, strain gim4, hits give low values 0.972 | locus YEL037C, strain rad23, hits give low values 0.984 | locus YEL061C, strain CIN8 (second series), hits give low values 0.983 | locus YER015W, strain faa2, hits give low values 0.972 | locus YER016W, strain bim1, hits give low values 0.994 | locus YER111C, strain swi4, hits give low values 0.991 | locus YER155C, strain BEM2 (second series), hits give low values 0.977 | locus YFR010W, strain ubp6, hits give low values 0.937 | locus YGL167C, strain pmr1, hits give low values 0.984 | locus YGL173C, strain kem1, hits give low values 0.953 | locus YGL227W, strain vid30, hits give low values 0.986 | locus YGL240W, strain doc1, hits give low values 0.941 | locus YGL253W, strain hxk2, hits give low values 0.982 | locus YHR013C, strain ard1, hits give low values 0.956 | locus YHR027C, strain rpn1, hits give low values 0.962 | [1] 0.969 | [2] 0.976 | locus YHR142W, strain chs7, hits give low values 0.986 | locus YJL092W, strain hpr5, hits give low values 0.999 | locus YJL095W, strain BCK1 (second series), hits give low values 0.975 | [3] 0.987 | locus YJL115W, strain asf1, hits give low values 0.961 | locus YJL129C, strain trk1, hits give low values 1.03 | locus YJL154C, strain vps35, hits give low values 0.982 | locus YJL164C, strain tpk1, hits give low values 0.986 | locus YJL166W, strain qcr8, hits give low values 0.977 | locus YJL187C, strain SWE1, hits give low values 0.988 | [4] 0.923 | locus YKL160W, strain elf1, hits give low values 0.985 | locus YKR026C, strain gcn3, hits give low values 0.996 | locus YKR091W, strain srl3, hits give low values 0.987 | locus YLL001W, strain dnm1, hits give low values 0.987 | locus YLL026W, hits give low values 0.974 | locus YLL041C, strain sdh2, hits give low values 0.978 | locus YLR027C, strain aat2, hits give low values 0.985 | [5] 1.03 | locus YLR221C, strain rsa3, hits give low values 0.988 | locus YLR258W, strain gsy2, hits give low values 0.984 | locus YLR262C, strain YPT6 (second series), hits give low values 0.933 | locus YLR320W, strain mms22, hits give low values 0.966 | locus YLR342W, strain FKS1, hits give low values 0.988 | locus YLR357W, strain rsc2, hits give low values 0.92 | locus YLR370C, strain arc18, hits give low values 0.986 | locus YLR384C, strain iki3, hits give low values 0.978 | locus YML120C, strain ndi1, hits give low values 0.998 | locus YMR058W, strain fet3, hits give low values 0.968 | locus YMR125W, strain sto1, hits give low values 1 | locus YMR129W, hits give low values 0.981 | locus YMR205C, strain PFK2, hits give low values 0.904 | locus YMR231W, strain pep5, hits give low values 0.989 | locus YNL071W, strain lat1, hits give low values 0.985 | [6] 0.942 | locus YNL209W, strain ssb2, hits give low values 0.971 | locus YNL248C, strain rpa49, hits give low values 0.998 | locus YNL322C, strain KRE1 (second series), hits give low values 0.983 | locus YNR049C, strain mso1, hits give low values 0.983 | locus YOR001W, strain rrp6, hits give low values 0.97 | locus YOR070C, strain gyp1, hits give low values 0.983 | locus YOR080W, strain dia2, hits give low values 0.971 | locus YOR083W, strain WHI5, hits give low values 0.974 | locus YOR106W, strain vam3, hits give low values 0.927 | [7] 0.954 | locus YOR265W, strain rbl2, hits give low values 0.987 | locus YOR270C, strain vph1, hits give low values 0.868 | locus YOR290C, strain snf2, hits give low values 0.895 | locus YPL051W, strain arl3, hits give low values 0.987 | locus YPL078C, strain atp4, hits give low values 0.986 | locus YPL106C, strain sse1, hits give low values 0.956 | locus YPL240C, strain hsp82, hits give low values 0.991 | [8] 0.987

From PubChem BioAssay AID1159580 (chemical genetic matrix, 2015)
